In PubChem BioAssay AID1347426 (Functional Genomics Laboratory (NCATS/FGL), 2020) one finds median seed-adjusted z-score data, which are given here for 69 sequences.

Screen size: about 31,000 sequences; about 1,400 (4.5%) were called active. Only a selection was taken, and actives are over-represented in it overall. A number with no mark means an inactive call.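 Rule for the calls: active = median seed-adjusted z-score above 1 or below -1; inactive = the rest.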

A short description of the assay: Novel Modifiers of Survival Motor Neuron (SMN) Protein: Gene Identification via Genome-wide siRNA Screen.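 Note: luminescence tracks full-length SMN protein made from the SMN2 reporter.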 The settings on record: HEK293T SMN2-luciferase reporter, siRNA knockdown, 72 h; actives lie on both sides. The method in brief:
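HEK293T cells stably expressing an SMN2 splicing/cDNA-luciferase reporter were reverse-transfected with a druggable-genome siRNA library and read by luminescence at 72 hours; hits defined by MAD score above 1.0 or below -1.0.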
For orientation: Reporter assays use an easily measured gene product as a stand-in for the process of interest.
With GAACUUUGUUACUAUCGAATT against PCDH9, the median seed-adjusted z-score is 0.165.
On to GAAAGACACUGGGACUCGATT against SNRNP35, for which the median seed-adjusted z-score was 0.172.
In the case of CCCUGUCUAUAAUUUCUUUTT against DGCR8, the median seed-adjusted z-score was -0.266.
The value for GGGACUCUGUAUUCCCUCUTT against WFDC2 was -0.466.
With GGGCUGUUGUAAUAGUGGATT against SFPQ, the median seed-adjusted z-score is -1.15 (active).
The value for CCGCGCAGUUCAUCUCAAATT against SNX15 was -0.152; that for GAGAGAAUCAUUACGAAAATT against MTMR2 was 0.495.
As to CCUAUGACAUGUUUCCAGATT against MAP4K2, the median seed-adjusted z-score is -0.439.
Take GGAGUGCCCACAGUCAGAATT against SMUG1: the median seed-adjusted z-score is -1.38 (active).
Regarding GGCUACAAGUAGAGAGUUUTT against ESPL1, the median seed-adjusted z-score is 0.871.
Regarding CCAGACCUCAUGUCACAGATT against ZNF777, the median seed-adjusted z-score is 0.128.
On to CAGUCCCAAUUUCCACUUUTT against PCDHB2, for which the median seed-adjusted z-score is 0.
For the sequence CGGGAAGAAUCAAAGUCGATT against KRT23, the median seed-adjusted z-score was -0.0696.
Turning to CGGUGCUGUUCGUCGUCUATT against GJD3, the median seed-adjusted z-score is -0.251.
With CACAGAUUCGAGAAAUUCATT against SF3B1, the median seed-adjusted z-score is -3.65 (active).
The value for CAAUUAAGUUGGAUCCUUUTT against WARS2 was 0.21; that for GCAAGGAUAUGUACCAGAUTT against AGXT was 0.017.
In the case of CGGUCAUUUCGUCGAGAUATT against HSF5, the median seed-adjusted z-score was 0.369.
Consider GCUAUUGAGUUUGCCCAAATT against ADHFE1, for which the median seed-adjusted z-score is 0.418.
As for GGAUCGUAAAAAUAGCAAATT against DGKA, the median seed-adjusted z-score was -1.36 (active).
In the case of GAGGCAGUCUUAAAAUGGATT against RAB32, the median seed-adjusted z-score is -0.112.
On to GGCUUAACAUUGAACGAAUTT against CRY2, for which the median seed-adjusted z-score is 0.0209.
With GCAGAGACACCUUGAAGUATT against GAD1, the median seed-adjusted z-score was 0.101.
With GCAUAGCCCUCAACAAGAATT against IRF6, the median seed-adjusted z-score was -1.79 (active).
As to GCGACUGUCUCGACAGAUATT against HTT, the median seed-adjusted z-score was -0.234.
Take GGUUGAAGCUUAUUGCAGATT against HARS2: the median seed-adjusted z-score is 0.
The same measure for ACAAUUAUUGGAAAGAGAATT against SPRYD5: 0.151.
Consider GGAUGAUAUUAACAGGUCATT against USP8, for which the median seed-adjusted z-score is 0.743.
The same measure for AGACCAUUGAGACCCGGAATT against PRPH: 0.
AGGAGAUCGUCGUCACUGATT against NNMT: the median seed-adjusted z-score was -0.095.
The value for GUCUGGAGAUCAUAUUUUUTT against PIM3 was -1.01 (active); that for CGUGUUCAGUGGAAUCACATT against NPC1 was -0.195; that for CAAACAUCCAUAUCUAUGATT against NMT1 was 0.18.
Consider GCUUCGAGGAGGGCAAGAATT against PRSS27, for which the median seed-adjusted z-score is 1.03 (active).
For the sequence CAACCUUGCGGCAUGCAAATT against PRSSL1, the median seed-adjusted z-score is -0.221.
The same measure for CGUUGUUUUUGAGCACGUUTT against LMBR1: 0.236.
As for AGAUGAGCCUAUACAGCGATT against TRIM9, the median seed-adjusted z-score was -0.437.
With GCUAAUCCAUUUGAUGACATT against PYGO1, the median seed-adjusted z-score was -1.23 (active).
As to GCAUCAUCCAGAGACUGCATT against CCL19, the median seed-adjusted z-score was 0.0364.
As to GGUCAAUACACCUAAGAAATT against PRDX1, the median seed-adjusted z-score is 0.288.
The value for CAAAGAGAUUUGUACAGAUTT against ZNF140 was 0.587.
For the sequence UCACUUUCCCUGUAAAUAUTT against CD84, the median seed-adjusted z-score is 0.629.
The same measure for CAGUUAUGUUCUACGCAGATT against KCND2: -0.245; for GGGACUGGGAUUUACGUUATT against MTMR11: -0.0244.
The value for GAGACAGCCUGAUGGAGAATT against STC1 was -1.36 (active); that for GGUAAAAUCAAGUACCAUATT against TIGD2 was -0.13.
For the sequence AGAUAGUUCUGGAACUGGATT against HES2, the median seed-adjusted z-score is -0.186.
Take CAGUUGUCCUUGUGGAUAATT against TTF1: the median seed-adjusted z-score is 1.76 (active).
The value for GCCUUUAUGUCAUCCUCAATT against ZNF626 was 0.185; that for CCACGUUUUGAUCAACAAUTT against RDH11 was -0.241; that for CCUUCAUCCGGAAAUUAAATT against ZIM3 was -0.02.
Consider AGGUCUUUCCCAACGAGGATT against UBE2S, for which the median seed-adjusted z-score was 0.348.
As for GCCAGAAUCCUUUAGCAGUTT against CRTC1, the median seed-adjusted z-score is 0.00363.
On to AGACCAACCCUGGUACUUUTT against SRMS, for which the median seed-adjusted z-score was -1.58 (active).
As to GCUUCUUAGCUGAGGAAAATT against RDH11, the median seed-adjusted z-score was -0.241.
As to CGGAGGUGACUGACAGAUATT against CAMKV, the median seed-adjusted z-score is -0.193.
Regarding GGAGAAUGCAAUCCGCUUATT against SVIL, the median seed-adjusted z-score is 0.0852.
On to GCCUGUUCGAAAGCGCAAATT against UBR4, for which the median seed-adjusted z-score is 0.602.
In the case of CAAAACUAGUAAUCCUUAUTT against CDK8, the median seed-adjusted z-score was -1.47 (active).
Consider GAACUAGGAUUUCAUAGCATT against LGR5, for which the median seed-adjusted z-score is 0.
The value for CAGAUGCAGCACUCACUUUTT against MMP17 was -0.653.
Consider CGGGAGUUUUUGGAACUGATT against MMS19L, for which the median seed-adjusted z-score was 0.898.
Consider CAGUGAAUAUGGAACCGGATT against CHD3, for which the median seed-adjusted z-score is 0.589.
As to GUAUGAGUGUGACCGGGAATT against MRC2, the median seed-adjusted z-score is -1.34 (active).
Regarding GGUUCUGCUUUAUUACCUUTT against HNRNPD, the median seed-adjusted z-score is 0.504.
Regarding GGCUAGUAGCUGAACUUCATT against DIMT1L, the median seed-adjusted z-score was 0.0156.
CGAUAACGACAGUAAAUCATT against CACNA2D1: the median seed-adjusted z-score is -0.541.
On to GGUUGCCCAUCUUACUCUATT against ZNF470, for which the median seed-adjusted z-score was -1.26 (active).
Turning to AGGCAAAGACGGAACAACATT against TRIM69, the median seed-adjusted z-score was 0.214.
